In PubChem BioAssay (NCI):
About 79,000 compounds went through this panel and 15% of them were active in at least one assay; those are over-represented in the sample as a whole. Calls of active or inactive are those of the source. No stated cut-off is given here; in the data, active means growth inhibition above about 70%; inactive means the rest.

What was measured:
[1] = NCI Yeast Anticancer Drug Screen. Data for the rad50 strain (AID 155);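 further: 0% = growth of vehicle-only cultures of the same strain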; conditions: S. cerevisiae rad50 strain growth inhibition; at 50.0 µM; active compounds read high
Outline: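 Relative growth inhibition (compound vs vehicle) was measured in yeast with a defined repair-gene alteration.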

[2] = NCI Yeast Anticancer Drug Screen. Data for the mec2-1 strain (AID 157); conditions: S. cerevisiae mec2-1 strain, at 50.0 µM, active compounds read high
Outline: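 Vehicle-treated cultures served as reference for growth inhibition of compound-exposed mec2-1 yeast.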

[3] = NCI Yeast Anticancer Drug Screen. Data for the sgs1 mgt1 strain (AID 161);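 further: 0% = growth of cultures given vehicle only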; conditions: S. cerevisiae sgs1 mgt1 strain, at 50.0 µM, active compounds read high
Outline: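 Mutant yeast exposed to compound; growth scored against vehicle-only wells.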

[4] = NCI Yeast Anticancer Drug Screen. Data for the cln2 rad14 strain (AID 165);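 further: 0% = growth equal to vehicle treated cultures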; conditions: S. cerevisiae cln2 rad14 strain, at 50.0 µM, active compounds read high
Outline: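 Each compound was tested on cln2 rad14 yeast. Inhibition of growth was calculated against vehicle-exposed controls.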

[5] = NCI Yeast Anticancer Drug Screen. Data for the bub3 strain (AID 167); conditions: S. cerevisiae bub3 mutant strain, at 50.0 µM, active compounds read high
Outline: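 Screening used yeast with an engineered genetic alteration affecting cell cycle control. Compound-exposed cultures were compared with vehicle cultures, and reduced growth was taken as inhibition.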

[6] = NCI Yeast Anticancer Drug Screen. Data for the mlh1 rad18 strain (AID 175); conditions: S. cerevisiae mlh1 rad18 strain growth inhibition; at 50.0 µM; active compounds read high
Outline: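 Vehicle-treated cultures served as the reference for growth inhibition in a yeast strain carrying DNA damage repair alterations exposed to each compound.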

Measured: growth inhibition

O=C(NCCCl)NC(C1CC1)C1CC1
inactive: [1] 13.1% | [2] -2.9% | [3] 6.45% | [4] -58.1% | [5] 13.4% | [6] -3.95%

N#CC1(Cc2ccccc2)c2ccccc2-c2ccccc21
inactive: [1] 34.2% | [2] 27.8% | [3] 28.8% | [4] 1.85% | [5] 24.9% | [6] 45%

[O-]c1c[n+](CCCC[n+]2cc([O-])on2)no1
inactive: [1] -5.4% | [2] -32.8% | [3] -13.3% | [4] 3.55% | [5] -60.7% | [6] -1.95%

CCCc1ccccc1[N+](=O)[O-]
inactive: [1] 0.25% | [2] -14.9% | [3] -10.5% | [4] -4.35% | [5] 8.7% | [6] -7.1%

c1ccc(C(=C2C(=C(c3ccccc3)c3ccccc3)c3nc4ccccc4nc32)c2ccccc2)cc1
inactive: [1] 26.8% | [2] 8.8% | [3] 7% | [4] 16.9% | [5] -1.05% | [6] 8.1%

C[n+]1ccccc1CCC(=O)Nc1ccccc1
inactive: [1] -0.65% | [2] 14.9% | [3] 2.05% | [4] 0.05% | [5] 0.7% | [6] -17.9%

Cc1cc(C)n(-c2nc(-n3nc(C)cc3C)nc(-n3nc(C)cc3C)n2)n1
inactive: [1] -34.2% | [2] -32.2% | [3] -1.7% | [4] -20.6% | [5] -21.1% | [6] -41.5%

Clc1ccc(SCCCCSc2ccc(Cl)cc2)cc1
inactive: [1] 8.05% | [2] -6.7% | [3] 7.7% | [4] -3.45% | [5] 10.8% | [6] 10.8%

CCCC/C=C(\C)C(C)(C#N)C(=O)OCC (stereo unspecified)
inactive: [1] -35.4% | [2] -0.4% | [3] -4.5% | [4] -14% | [5] -17.9% | [6] -3.15%

CC(SC(C)C(=O)N/N=C/C=C\c1ccccc1)C(=O)N/N=C\C=C\c1ccccc1 (stereo unspecified)
inactive: [1] 15.1% | [2] 5% | [3] 1.05% | [4] 7.8% | [5] 4.05% | [6] 33.7%

CC(=O)NC1c2ccccc2Oc2c(C)cccc21 (stereo unspecified)
inactive: [1] -8.8% | [2] 0.85% | [3] 1.7% | [4] -15.9% | [5] 2.75% | [6] 2.6%

CCCC(O)C(C)(C)[N+](=O)[O-] (stereo unspecified)
inactive: [1] 60.9% | [2] 5.45% | [3] 12.9% | [4] -2.85% | [5] 8% | [6] 9.95%

O=C1C(c2ccccc2)=C(c2ccccc2)C(c2ccc(Cc3ccc(C4=C(c5ccccc5)C(=O)C(c5ccccc5)=C4c4ccccc4)cc3)cc2)=C1c1ccccc1
inactive: [1] 20.1% | [2] 32.4% | [3] 16.8% | [4] 14.6% | [5] 15.1% | [6] 26.6%

CN(C)CCCNC(=O)N/N=C\c1cccc2ccccc12
inactive: [1] -2.9% | [2] -24% | [3] -17.4% | [4] 14.8% | [5] -4% | [6] -6.45%

CNc1ccc(C(=O)O)cc1C
inactive: [1] 1.25% | [2] 12.6% | [3] 9.8% | [4] -15.8% | [5] -56.4% | [6] 0.4%

O=C(Oc1c(OC(=O)c2ccccc2)c2ccccc2c2ccccc12)c1ccccc1
inactive: [1] 3.2% | [2] 9.35% | [3] 7.85% | [4] -1.7% | [5] -1.25% | [6] 20.4%

CC(O)C([NH-])C(=O)O.CC([NH-])C(=O)O.[Cu+2] (stereo unspecified)
inactive: [1] 26.6% | [2] 15.7% | [3] 6.95% | [4] 12.7% | [5] 13.3% | [6] 15.4%

OCCSCc1cc2c(cc1Br)OCO2
inactive: [1] -29.5% | [2] -2% | [3] -11.8% | [4] 19.8% | [5] 12.4% | [6] 2.15%

NNc1c(F)c(F)c2c(F)c(F)c(F)c(F)c2c1F
active: [1] 97.8% | [2] 96.5% | [3] 95.5% | [4] 94.5% | [5] 97.7% | [6] 97.5%

COc1ccc2c(c1)OC(C)(C)c1c-2n(C)c2c(F)cccc2c1=O
inactive: [1] 14.8% | [2] 8.7% | [3] 16.1% | [4] 14.2% | [5] 5.35% | [6] 29.8%

O=C(O)c1cccc([N+](=O)[O-])c1C(=O)O
inactive: [1] 15.3% | [2] 11.3% | [3] 11.4% | [4] 7.9% | [5] -1.9% | [6] 17.2%

CC1(C)C2CC3C(=CCCC3C(=O)O)C1C2 (stereo unspecified)
inactive: [1] 11.4% | [2] 15.3% | [3] -8.55% | [4] 9.8% | [5] 11.1% | [6] 12.8%

COc1ccc2nc(-c3ccccc3)c(=O)[nH]c2c1
inactive: [1] 4.1% | [2] 13.8% | [3] 24.7% | [4] 12.6% | [5] 25.1% | [6] 10.5%

CN(c1ccccc1)c1cc2nc3ccccc3nc2cc1O
inactive: [1] 15.3% | [2] 17.4% | [3] 4.3% | [4] 14.3% | [5] 2% | [6] -1.6%

CN(C)CCSCC(=O)N1c2ccccc2Sc2ccc(Cl)cc21
inactive: [1] -5.25% | [2] -7.45% | [3] -2.9% | [4] 17.6% | [5] 7.95% | [6] -0.5%

CCCCCC1=CC(=O)C=C(OC)C12C(=O)Oc1cc(O)c(C(=O)O)c(CCCCC)c12 (stereo unspecified)
inactive: [1] 32.4% | [2] 37% | [3] 28.2% | [4] 48.4% | [5] 18.6% | [6] 33.8%

Nc1cccc2c([N+](=O)[O-])cccc12
inactive: [1] 62.7% | [2] 34.4% | [3] 62.8% | [4] 31.2% | [5] 17% | [6] 60.2%

Cc1nn(C(=O)c2ccc(Cl)cc2)c2c1C(c1ccccc1)SC(N)=N2 (stereo unspecified)
inactive: [1] -18.6% | [2] -38% | [3] -5.15% | [4] 6.2% | [5] 18.4% | [6] -3.5%

COc1c(OC(C)=O)cc(Cl)c(C=O)c1[N+](=O)[O-]
inactive: [1] 5.25% | [2] 2.4% | [3] 19.3% | [4] 5.8% | [5] 1.55% | [6] -9.3%

C/C=C(/C)C(=O)O[C@@H]1c2c(C)coc2C(=O)[C@@]2(OC(C)=O)CCC[C@@](C)(O)[C@@]12C
inactive: [1] 26.8% | [2] 9.55% | [3] 24.3% | [4] 22.6% | [5] 39.4% | [6] 43.9%

c1ccc2cc3c(cc2c1)OP1(=NP2(=NP4(=N1)Oc1cc5ccccc5cc1O4)Oc1cc4ccccc4cc1O2)O3
inactive: [1] 67.7% | [2] 28.1% | [3] 33.6% | [4] 18.8% | [5] 15.7% | [6] 12.6%

O=C(O)c1c[nH]c2cc(O)ccc2c1=O
inactive: [1] -0.5% | [2] 3.3% | [3] -4.75% | [4] -6.5% | [5] 15.3% | [6] -2.7%

CCCCC1CCC(=O)NC1=O (stereo unspecified)
inactive: [1] 4.25% | [2] 29.6% | [3] 5.8% | [4] 5.2% | [5] 14.7% | [6] 1.9%

O=C(Nc1ccccc1SC(/C=C/NNC1=NC(c2ccccc2)C(c2ccccc2)=NN1)c1ccccc1)c1ccc(Cl)cc1Cl (stereo unspecified)
inactive: [1] -35% | [2] -7.7% | [3] -22.8% | [4] 24.8% | [5] 0.15% | [6] -13.4%

Cc1ccc(-n2cc(-c3ccc(Cl)cc3)c3c(=N)n(N)cnc32)cc1
inactive: [1] -12.2% | [2] -14.2% | [3] 49.8% | [4] 26.2% | [5] 16.8% | [6] 47%

CCN(Cc1ccc(CN(CC)C(=O)c2sc3ccccc3c2Cl)cc1)C(=O)c1sc2ccccc2c1Cl
inactive: [1] -3.5% | [2] -19.6% | [3] -7.35% | [4] -1.4% | [5] -11.4% | [6] -4.55%

NC1C2C=CC(C2)C1C(=O)O (stereo unspecified)
inactive: [1] -0.65% | [2] -0.25% | [3] -50.4% | [4] 4% | [5] -26.6% | [6] -17.3%

C=CCNC(=S)N(Cc1ccccc1)Cc1ccccc1
active: [1] 86.2% | [2] 80% | [3] 91.9% | [4] 82.9% | [5] 88.7% | [6] 86.5%

CC[N+](C)(CC)CCOc1nc2c(c(=O)n(C)c(=O)n2C)n1C
inactive: [1] -9.5% | [2] -6.85% | [3] -6.05% | [4] 5.25% | [5] -22.5% | [6] -2.65%

CCOC(=O)C1CCc2ccccc2C1=O (stereo unspecified)
inactive: [1] -2.95% | [2] -12.3% | [3] 5.85% | [4] -3.35% | [5] 14.6% | [6] -4.95%

NC(=O)/C(=C\c1ccc(OCc2ccccc2)c(OCc2ccccc2)c1)NC(=O)c1ccccc1
inactive: [1] 41.2% | [2] 22.4% | [3] 44% | [4] 32.6% | [5] -3.65% | [6] 17.7%
